For orientation: inhibition means the drop in the measured response relative to a control, in per cent.

Data on 36 compounds can be found in ChEMBL document CHEMBL3433997, “St. Jude Leishmania screening dataset” (2016).

Assay type in all cases: functional
Experiment [1] concerns the target Solute carrier family 2, facilitated glucose transporter member 1 (Homo sapiens) (UniProt P11166). As to the kind of experiment: ST_JUDE_LEISH: Cytotoxicity at 2uM final concentration against transgenic Leishmania Mexicana promastigotes LmGLUT1 that are glucose transport deficient and complemented with the human glucose transporter GLUT1. Activity is measured by DNA content using SYBR green in vitro.

Experiment [2] has as its target Hexose transporter 1 (Plasmodium falciparum) (UniProt O97467). As to the kind of experiment: ST_JUDE_LEISH: Cytotoxicity at 2uM final concentration against transgenic Leishmania Mexicana promastigotes LmPfHT that are glucose transport deficient and complemented with the Plasmodium falciparum hexose transporter. Activity is measured by DNA content using SYBR green in vitro.

The target of experiment [3] is Glucose transporter (Leishmania mexicana) (UniProt O61059). As to the kind of experiment: ST_JUDE_LEISH: Cytotoxicity at 2uM final concentration against transgenic Leishmania Mexicana promastigotes LmGT2 that are glucose transport deficient and complemented with the L. Mexicana glucose transporter 2. Activity is measured by DNA content using SYBR green in vitro.

Chain of Solute carrier family 2, facilitated glucose transporter member 1 (Homo sapiens) (P11166 whole entry): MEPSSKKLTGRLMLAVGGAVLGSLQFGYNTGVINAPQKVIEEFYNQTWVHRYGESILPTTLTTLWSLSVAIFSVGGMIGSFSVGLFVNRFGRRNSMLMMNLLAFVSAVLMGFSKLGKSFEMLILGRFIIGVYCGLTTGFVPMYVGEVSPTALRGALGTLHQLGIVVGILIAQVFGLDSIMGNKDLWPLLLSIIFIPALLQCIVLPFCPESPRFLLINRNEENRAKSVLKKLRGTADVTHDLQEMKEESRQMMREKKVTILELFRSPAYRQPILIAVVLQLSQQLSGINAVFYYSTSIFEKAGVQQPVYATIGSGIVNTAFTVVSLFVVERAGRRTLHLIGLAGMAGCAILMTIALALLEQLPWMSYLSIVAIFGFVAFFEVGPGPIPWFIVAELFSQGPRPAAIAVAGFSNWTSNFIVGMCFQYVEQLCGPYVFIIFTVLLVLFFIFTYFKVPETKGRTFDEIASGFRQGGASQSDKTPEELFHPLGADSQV

Consider `CCCCCCC1(C)N=C(N)N=C(N)C1c1ccc(Cl)c(Cl)c1` (stereo not drawn), for which the inhibition in experiment [1] is 1.71%; in experiment [2], 1.39%; in experiment [3] it was 0.06%.

For the compound `COc1cc2nc(NCCCN3CCCCC3)nc(NCc3ccccc3)c2cc1OC`, the results for the inhibition in experiment [1], in experiment [2] and in experiment [3] were 2.96%, 4.73% and -0.35%, respectively.

Take `C=Cc1ccc(-c2c(C)[nH]c(C)c(Br)c2=O)cc1`: the inhibition in experiment [1] is 0.56%; in experiment [2], 1.38%; in experiment [3] it was -0.92%.

In the case of `Fc1ccc2c(NN=Cc3ccccc3)ccnc2c1`, the inhibition was 2.29% in experiment [1], 1.07% in experiment [2] and -1.55% in experiment [3].

In the case of `CN1CCN(c2ccnc3ccc(NC(=O)Nc4ccc(-c5ccccc5)cc4)cc23)CC1`, the results for the inhibition in experiment [1], in experiment [2] and in experiment [3] were 3.26%, 2.25% and 2.96%, respectively.

Turning to `N=C(N)NC(=O)Nc1cc(Br)c(Cl)c(C(F)(F)F)c1`, the inhibition in experiment [1] was determined as 4.79%; in experiment [2], 3.32%; in experiment [3] it was 0.66%.

Regarding `CC(C)CCN1CCC(Oc2ccc(NC(=O)c3cccs3)cc2Cl)CC1`, the inhibition in experiment [1] is 0.82%; in experiment [2] it was 4.49%; in experiment [3], 3.68%.

With `O=C(NC1CCN(Cc2ccccc2)CC1)c1cccc(Nc2nc(-c3ccccc3)cs2)c1`, the values for the inhibition in experiment [1], in experiment [2] and in experiment [3] were 9.1%, 8.88% and 2.09%, respectively.

For `CNc1nc(N/N=C/c2cc([N+](=O)[O-])c(Cl)cc2Cl)nc(Nc2cccc(C(F)(F)F)c2)n1`, the inhibition in experiment [1] is 4.8%; in experiment [2], 2.41%; in experiment [3], 0.84%.

`COc1ccc(Nc2nccc(N3CCC(NC(=O)C(C)c4ccc(Cl)cc4)C3)n2)cc1` (stereo not drawn): the inhibition in experiment [1] is -0.18%; in experiment [2], 0.96%; in experiment [3], 1.34%.

For the compound `CCOc1cc(C(=O)N[C@@H](Cc2ccccc2)[C@H](O)CNCc2cc(OC)cc(OC)c2)cc(N2CCCC2=O)c1`, the figures for the inhibition in experiment [1], in experiment [2] and in experiment [3] were 9.97%, 8.91% and 2.86%, respectively.

Take `Cc1ccc2[nH]c(-c3cc(-c4cccc(CCN5CCOCC5)c4)cnc3N)nc2c1`: the inhibition was determined as 4.66% in experiment [1], 5.93% in experiment [2] and 1.19% in experiment [3].

In the case of `Cc1ccoc1C(=O)Nc1ccc(-c2cccc(-c3nc4cccc(C)c4[nH]3)c2)cc1`, the inhibition came to 2.21% in experiment [1], 2.54% in experiment [2] and 1.34% in experiment [3].

On to `CC(C)Cn1ccc2c3c(N)nc(N)nc3ccc21`, for which the figures for the inhibition in experiment [1], in experiment [2] and in experiment [3] were 27.1%, 47.5% and 17%, respectively.

Regarding `COc1cc(F)c2nccc([C@@H](O)CN3CCC(NCc4cc5c(cc4F)OCCO5)CC3)c2c1`, the inhibition in experiment [1] was 1.5%; in experiment [2], 0.69%; in experiment [3], -2.93%.

For the compound `Oc1cccc(Nc2nc(NCc3ccccc3)c3ccccc3n2)c1`, the inhibition in experiment [1] worked out at 22.9%; in experiment [2], 19.9%; in experiment [3] it was 11.8%.

In the case of `CC(C)(C)c1ccc(NC(=O)c2ccc(CN3CCCN(CC4CCCCC4)CC3)cc2)cc1`, the inhibition in experiment [1] turned out to be 3.27%; in experiment [2], 1.6%; in experiment [3], 5.35%.

`CS(=O)(=O)c1cccc2sc(N3CCN(C(=O)c4ccc([N+](=O)[O-])o4)CC3)nc12`: the inhibition in experiment [1] stood at 35.6%; in experiment [2], 23.7%; in experiment [3], 3.97%.

On to `O=C1NC(=O)C(c2cccc(NC(=O)c3ccncc3)c2)=C1c1ccccc1`, for which the inhibition in experiment [1] is 1.05%; in experiment [2] it was 1.65%; in experiment [3], -4.34%.

As to `O=C(NCCCCN1CCC(C(c2ccccc2)c2ccccc2)CC1)c1ccc(NC(=O)c2ccc(Cl)cc2)cc1`, the inhibition is -0.78% in experiment [1], -0.4% in experiment [2] and -1.74% in experiment [3].

Turning to `N#Cc1ccc(C(=O)Nc2ccc(Cl)c(N3CCN(CCc4ccccc4)CC3)c2)cc1`, the inhibition in experiment [1] stood at 8.77%; in experiment [2] it was 7.95%; in experiment [3] it was 7.85%.

On to `COc1ccc(C(=O)CCC(=O)N(Cc2ccc(-c3ccc(CNCCc4ccc(S(C)(=O)=O)cc4)cn3)cc2)Cc2ccc3c(c2)OCO3)cc1F`, for which the figures for the inhibition in experiment [1], in experiment [2] and in experiment [3] were 1.12%, -0.05% and -0.58%, respectively.

In the case of `CC(C)[C@H](NC(=O)c1ccc(O)c(-c2ccc(Cl)c(Cl)c2)c1)C(=O)NC1CCCCCC1`, the inhibition in experiment [1] was 0.48%; in experiment [2], 0.52%; in experiment [3] it was -4.76%.

On to `CC(=O)Nc1nc(C(=O)Nc2ccc(-c3cccc(-c4nc5cc(F)ccc5[nH]4)c3)cc2)cs1`, for which the figures for the inhibition in experiment [1], in experiment [2] and in experiment [3] were 2.47%, 2.89% and 3.35%, respectively.

In the case of `CCC(C)NCC(O)(c1ccc(Cl)cc1)c1ccc(Cl)cc1` (stereo not drawn), the figures for the inhibition in experiment [1], in experiment [2] and in experiment [3] were -2.33%, -0.32% and -0.2%, respectively.

For the compound `CN(C)c1ccc(/N=C2/N/C(=N/c3ccc(N(C)C)cc3)c3ccccc32)cc1`, the inhibition was determined as 4.81% in experiment [1], 6.38% in experiment [2] and 3.25% in experiment [3].

For the compound `O=C(Cn1c(CCc2cccc(F)c2F)cc(=O)c2ccccc21)N(Cc1ccc(-c2ccc(C(F)(F)F)cc2)cc1)C1CCN(CCO)CC1`, the inhibition stood at 4.1% in experiment [1], 3.74% in experiment [2] and 4.47% in experiment [3].

As for `CN1CCN(CC(=O)Nc2cccc(-c3cccc(-c4nc5ccccc5[nH]4)c3)c2)CC1`, the figures for the inhibition in experiment [1], in experiment [2] and in experiment [3] were -0.57%, -0.37% and -3.47%, respectively.

With `Nc1nc2ccc(S(=O)(=O)Nc3ccc(C(=O)N[C@@H](CCC(=O)O)C(=O)O)c(F)c3)cc2c(=O)[nH]1`, the inhibition in experiment [1] was 0.57%; in experiment [2], 1.22%; in experiment [3] it was 1.53%.

For the compound `COc1cc(-c2[nH]c(-c3ccc(OCCN(C)C)cc3)cc2-c2ccncc2)ccc1Cl`, the inhibition in experiment [1] was determined as 1.46%; in experiment [2], 1.55%; in experiment [3], 1.76%.

`Nc1nc(N)c2c(ccc3c2ccn3Cc2ccccn2)n1`: the inhibition turned out to be 86.5% in experiment [1], 92% in experiment [2] and 78% in experiment [3].

For `CC1(C)NC(N)=NC(=N)N1OCCSCc1cc(Cl)sc1Cl`, the figures for the inhibition in experiment [1], in experiment [2] and in experiment [3] were 6.6%, 7.38% and 2.82%, respectively.

On to `COc1ccc(NC(=O)c2ccc(Br)c(C)c2)cc1N1CCN(Cc2ccccc2)CC1`, for which the inhibition in experiment [1] is 1.57%; in experiment [2], 0.13%; in experiment [3], -0.04%.

In the case of `CCCc1cc(Cc2cnc(N)nc2N)cc(CCC)c1OCCCCC(=O)OCC`, the figures for the inhibition in experiment [1], in experiment [2] and in experiment [3] were 6.48%, 2.3% and 1.54%, respectively.

On to `Cc1cc(NCCC(=O)NCCOc2ccccc2)nc(NCCOc2ccccc2)n1`, for which the inhibition in experiment [1] was 3.09%; in experiment [2], -0.07%; in experiment [3], 0.08%.

As for `CCn1ncc2c(N3CCCC3=O)cc(C(=O)N[C@@H](Cc3ccccc3)[C@H](O)CNC(C)(C)c3cccc(C(F)(F)F)c3)cc21`, the inhibition in experiment [1] was -0.71%; in experiment [2], 0.84%; in experiment [3] it was 5.42%.
